Source: ChEMBL document CHEMBL3988442, “University of Dundee, Small-Polar-MMV Screening Library” (2021)
For some assays here: Potency and affinity values are given separately.

Columns and labels:
Parameters in all cases: scale not given: direction of the effect not stated beside the values
[1] = target: Protein translocase subunit SecA (Escherichia coli (strain K12)) (UniProt P10408); experiment: Assay to Identify E. coli SecA ATPase Inhibitors; type: functional; conditions: 30 µM
[2] = target: T1, Ubiquitin-activating enzyme e1, putative (Leishmania donovani (strain BPK282A1)) (UniProt E9BSI1); experiment: Leishmania donovani Ubiquitin Activating Enzyme (LdE1); type: functional; conditions: 30 µM
T1 sequence (whole entry): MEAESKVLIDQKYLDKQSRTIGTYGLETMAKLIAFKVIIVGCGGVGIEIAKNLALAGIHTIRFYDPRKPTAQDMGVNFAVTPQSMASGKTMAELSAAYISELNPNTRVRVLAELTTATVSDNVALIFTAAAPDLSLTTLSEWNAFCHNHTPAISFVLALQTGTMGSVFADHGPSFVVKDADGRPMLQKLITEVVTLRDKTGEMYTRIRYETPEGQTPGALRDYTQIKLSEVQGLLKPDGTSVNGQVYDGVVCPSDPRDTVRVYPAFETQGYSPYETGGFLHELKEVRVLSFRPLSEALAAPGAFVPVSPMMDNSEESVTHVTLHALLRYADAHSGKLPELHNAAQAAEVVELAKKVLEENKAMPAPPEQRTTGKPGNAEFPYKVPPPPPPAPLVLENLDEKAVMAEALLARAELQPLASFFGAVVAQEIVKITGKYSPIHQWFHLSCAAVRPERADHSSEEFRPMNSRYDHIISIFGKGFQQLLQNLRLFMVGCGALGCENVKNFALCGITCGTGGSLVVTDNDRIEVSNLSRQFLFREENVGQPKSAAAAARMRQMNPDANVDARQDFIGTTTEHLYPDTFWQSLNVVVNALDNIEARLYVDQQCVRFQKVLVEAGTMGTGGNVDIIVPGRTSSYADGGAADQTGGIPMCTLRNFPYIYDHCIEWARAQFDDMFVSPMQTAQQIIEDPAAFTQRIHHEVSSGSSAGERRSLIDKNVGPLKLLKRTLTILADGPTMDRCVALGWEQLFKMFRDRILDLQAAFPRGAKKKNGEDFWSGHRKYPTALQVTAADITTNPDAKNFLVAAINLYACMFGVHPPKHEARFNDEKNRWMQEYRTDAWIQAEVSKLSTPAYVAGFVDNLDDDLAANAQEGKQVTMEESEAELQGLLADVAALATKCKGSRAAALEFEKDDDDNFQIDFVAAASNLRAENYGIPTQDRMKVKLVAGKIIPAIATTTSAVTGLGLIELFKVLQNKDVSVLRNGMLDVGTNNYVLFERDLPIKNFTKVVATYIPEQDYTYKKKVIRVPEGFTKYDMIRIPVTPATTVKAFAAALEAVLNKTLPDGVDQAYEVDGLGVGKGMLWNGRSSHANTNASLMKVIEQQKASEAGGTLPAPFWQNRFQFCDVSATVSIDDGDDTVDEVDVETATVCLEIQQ

[3] = target: AMP-activated protein kinase, AMPK (Homo sapiens) (UniProt P54646+O43741+P54619+Q9UGJ0+Q9Y478+Q13131+Q9UGI9); experiment: AMP-dependent Kinase enzyme assay. An in vitro enzyme assay that detects ADP turnover that is directly proportional to AMPK activity. This uses naive AMPK that is activated during the assay with MK-8722; type: functional; conditions: 30 µM
[4] = target: Sialic acid-binding Ig-like lectin 9 (Homo sapiens) (UniProt Q9Y336); experiment: Hs-Siglec9 ALPHAscreen SOP 20170721; conditions: 10 µM
Sialic acid-binding Ig-like lectin 9 (Homo sapiens), sequence (Q9Y336 whole entry): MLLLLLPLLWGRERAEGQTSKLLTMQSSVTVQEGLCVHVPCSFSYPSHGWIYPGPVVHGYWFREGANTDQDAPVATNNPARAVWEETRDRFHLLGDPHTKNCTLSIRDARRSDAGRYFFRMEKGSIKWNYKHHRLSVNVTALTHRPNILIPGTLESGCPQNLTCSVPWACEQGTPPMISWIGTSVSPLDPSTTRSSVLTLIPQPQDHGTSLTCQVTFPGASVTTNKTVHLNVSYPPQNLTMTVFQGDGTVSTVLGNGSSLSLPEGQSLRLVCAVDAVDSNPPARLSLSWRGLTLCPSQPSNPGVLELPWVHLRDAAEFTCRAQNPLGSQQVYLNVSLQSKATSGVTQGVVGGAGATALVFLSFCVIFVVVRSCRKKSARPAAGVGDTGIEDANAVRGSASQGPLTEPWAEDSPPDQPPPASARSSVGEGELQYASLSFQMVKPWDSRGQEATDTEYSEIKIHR

Trypanosoma cruzi = experiment: Trypanosoma cruzi phosphomannomutase and mannose-1-phosphate guanylyltransferase assay; type: functional; conditions: 10 µM
[5] = target: T2, Arginase-2, mitochondrial (Homo sapiens) (UniProt P78540); experiment: in vitro enzyme assay to detect the production of urea directly proportional to the activity of Arginase II; type: functional; conditions: 33.3 µM; also: in the data most compounds retested in dose-response had high values
T2 sequence (whole entry): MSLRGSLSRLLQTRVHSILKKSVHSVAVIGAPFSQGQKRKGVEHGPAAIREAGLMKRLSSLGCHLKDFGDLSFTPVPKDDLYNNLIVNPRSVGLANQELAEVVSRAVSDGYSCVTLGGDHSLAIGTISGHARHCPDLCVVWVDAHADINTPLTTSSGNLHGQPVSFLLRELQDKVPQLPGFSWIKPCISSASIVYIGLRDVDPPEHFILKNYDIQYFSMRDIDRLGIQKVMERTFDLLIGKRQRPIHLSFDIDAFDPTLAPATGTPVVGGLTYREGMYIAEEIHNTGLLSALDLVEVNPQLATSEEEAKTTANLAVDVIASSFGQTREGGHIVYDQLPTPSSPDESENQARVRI

[6] = target: T3, Proteasome subunit beta (Trypanosoma cruzi) (UniProt O96673); experiment: Trypanosoma cruzi proteasome chymotrypsin-like activity (TcProtChymo) assay.; also: in the data most compounds retested in dose-response had high values; type: functional; conditions: 9.37 µM
T3 sequence (whole entry): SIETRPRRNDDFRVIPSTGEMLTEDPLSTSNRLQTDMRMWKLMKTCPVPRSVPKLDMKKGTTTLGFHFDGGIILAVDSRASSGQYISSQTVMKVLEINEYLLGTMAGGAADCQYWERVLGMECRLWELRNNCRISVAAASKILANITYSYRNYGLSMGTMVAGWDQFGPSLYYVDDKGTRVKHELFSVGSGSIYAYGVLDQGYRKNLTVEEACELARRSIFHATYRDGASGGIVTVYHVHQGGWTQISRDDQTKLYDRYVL

Homo sapiens = species on record: Homo sapiens; experiment: To identify inhibition of the IFN signalling (Jak-Stat) pathway via expression of an eGFP reporter gene under the control of an IFN-stimulated response element (ISRE) containing MxA promoter.; type: functional; conditions: 30 µM
[7] = target: T4, Tyrosyl-tRNA synthetase, putative (Trypanosoma cruzi (strain CL Brener)) (UniProt Q4DSP6); experiment: Trypanosoma cruzi tyrosyl tRNA synthetase (TcYRS) _High Tyrosine SOP; type: functional; conditions: 30 µM; also: in the data most compounds retested in dose-response had high values
T4 sequence (whole entry): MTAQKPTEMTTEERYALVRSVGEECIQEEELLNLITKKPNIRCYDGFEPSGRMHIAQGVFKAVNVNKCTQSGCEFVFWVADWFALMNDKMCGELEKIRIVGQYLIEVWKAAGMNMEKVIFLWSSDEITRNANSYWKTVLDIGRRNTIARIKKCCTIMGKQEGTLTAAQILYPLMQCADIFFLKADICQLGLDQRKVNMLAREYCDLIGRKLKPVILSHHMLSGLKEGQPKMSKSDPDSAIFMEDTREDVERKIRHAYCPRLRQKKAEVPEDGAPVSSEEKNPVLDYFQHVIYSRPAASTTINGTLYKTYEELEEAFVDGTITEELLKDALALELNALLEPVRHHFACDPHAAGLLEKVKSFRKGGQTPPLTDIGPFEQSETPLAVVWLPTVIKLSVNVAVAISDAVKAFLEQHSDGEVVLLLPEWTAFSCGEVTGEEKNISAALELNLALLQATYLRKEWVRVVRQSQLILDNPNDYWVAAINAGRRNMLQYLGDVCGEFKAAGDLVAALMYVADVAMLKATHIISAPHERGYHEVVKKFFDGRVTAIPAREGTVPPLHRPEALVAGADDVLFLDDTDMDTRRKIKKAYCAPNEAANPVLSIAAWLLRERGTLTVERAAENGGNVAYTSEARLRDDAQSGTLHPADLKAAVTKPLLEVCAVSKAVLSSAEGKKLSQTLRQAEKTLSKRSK

[8] = target: T4, Tyrosyl-tRNA synthetase, putative (Trypanosoma cruzi (strain CL Brener)); experiment: Trypanosoma cruzi tyrosyl tRNA synthetase (TcYRS) SOP; type: functional; conditions: 30 µM
[9] = target: Chromo domain-containing protein 1 (Saccharomyces cerevisiae (strain ATCC 204508 / S288c) (Baker's yeast)) (UniProt P32657); experiment: ScCHD-1 Enzyme Inhibition Assay; type: functional; conditions: 30 µM; also: in the data most compounds retested in dose-response had high values
Chromo domain-containing protein 1 (Saccharomyces cerevisiae (strain ATCC 204508 / S288c) (Baker's yeast)), sequence (P32657 whole entry, the tested form may be a part): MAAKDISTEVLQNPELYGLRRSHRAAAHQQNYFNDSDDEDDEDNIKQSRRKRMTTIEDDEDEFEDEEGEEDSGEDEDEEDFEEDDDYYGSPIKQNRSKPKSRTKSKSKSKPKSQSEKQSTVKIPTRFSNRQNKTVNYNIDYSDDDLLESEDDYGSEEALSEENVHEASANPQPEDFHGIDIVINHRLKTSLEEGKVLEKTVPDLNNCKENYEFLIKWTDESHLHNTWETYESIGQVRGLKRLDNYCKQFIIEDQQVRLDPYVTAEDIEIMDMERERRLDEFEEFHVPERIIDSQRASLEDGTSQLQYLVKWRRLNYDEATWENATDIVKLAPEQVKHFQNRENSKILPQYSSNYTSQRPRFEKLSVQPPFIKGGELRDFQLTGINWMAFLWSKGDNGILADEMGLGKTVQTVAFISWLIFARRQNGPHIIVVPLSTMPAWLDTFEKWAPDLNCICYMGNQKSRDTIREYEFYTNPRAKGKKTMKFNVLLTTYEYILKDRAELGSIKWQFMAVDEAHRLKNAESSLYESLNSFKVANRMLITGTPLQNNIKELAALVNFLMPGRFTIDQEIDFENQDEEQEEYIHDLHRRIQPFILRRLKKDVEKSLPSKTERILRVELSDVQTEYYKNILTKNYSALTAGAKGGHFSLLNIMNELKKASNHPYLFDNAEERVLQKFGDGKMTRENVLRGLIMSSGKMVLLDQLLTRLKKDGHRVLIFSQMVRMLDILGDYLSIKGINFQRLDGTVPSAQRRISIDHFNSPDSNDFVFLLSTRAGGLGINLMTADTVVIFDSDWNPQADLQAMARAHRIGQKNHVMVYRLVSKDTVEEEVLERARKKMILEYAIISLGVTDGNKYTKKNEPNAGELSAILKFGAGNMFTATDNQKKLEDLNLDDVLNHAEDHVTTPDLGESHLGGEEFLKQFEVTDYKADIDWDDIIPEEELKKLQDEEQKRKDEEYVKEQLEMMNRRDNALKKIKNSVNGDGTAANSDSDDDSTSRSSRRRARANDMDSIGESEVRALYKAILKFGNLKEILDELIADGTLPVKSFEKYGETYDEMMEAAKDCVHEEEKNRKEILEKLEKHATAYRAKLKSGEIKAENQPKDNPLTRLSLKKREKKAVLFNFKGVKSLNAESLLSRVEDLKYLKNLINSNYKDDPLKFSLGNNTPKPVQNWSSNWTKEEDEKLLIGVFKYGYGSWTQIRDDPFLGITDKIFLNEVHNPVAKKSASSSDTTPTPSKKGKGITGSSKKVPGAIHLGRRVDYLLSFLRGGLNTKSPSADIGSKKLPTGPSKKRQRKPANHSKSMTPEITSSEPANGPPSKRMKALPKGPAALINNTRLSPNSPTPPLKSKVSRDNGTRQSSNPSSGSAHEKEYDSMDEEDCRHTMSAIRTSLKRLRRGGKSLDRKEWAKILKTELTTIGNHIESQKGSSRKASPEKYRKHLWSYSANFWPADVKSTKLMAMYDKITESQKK

Protein translocase subunit SecA (Escherichia coli (strain K12)), sequence (P10408 whole entry): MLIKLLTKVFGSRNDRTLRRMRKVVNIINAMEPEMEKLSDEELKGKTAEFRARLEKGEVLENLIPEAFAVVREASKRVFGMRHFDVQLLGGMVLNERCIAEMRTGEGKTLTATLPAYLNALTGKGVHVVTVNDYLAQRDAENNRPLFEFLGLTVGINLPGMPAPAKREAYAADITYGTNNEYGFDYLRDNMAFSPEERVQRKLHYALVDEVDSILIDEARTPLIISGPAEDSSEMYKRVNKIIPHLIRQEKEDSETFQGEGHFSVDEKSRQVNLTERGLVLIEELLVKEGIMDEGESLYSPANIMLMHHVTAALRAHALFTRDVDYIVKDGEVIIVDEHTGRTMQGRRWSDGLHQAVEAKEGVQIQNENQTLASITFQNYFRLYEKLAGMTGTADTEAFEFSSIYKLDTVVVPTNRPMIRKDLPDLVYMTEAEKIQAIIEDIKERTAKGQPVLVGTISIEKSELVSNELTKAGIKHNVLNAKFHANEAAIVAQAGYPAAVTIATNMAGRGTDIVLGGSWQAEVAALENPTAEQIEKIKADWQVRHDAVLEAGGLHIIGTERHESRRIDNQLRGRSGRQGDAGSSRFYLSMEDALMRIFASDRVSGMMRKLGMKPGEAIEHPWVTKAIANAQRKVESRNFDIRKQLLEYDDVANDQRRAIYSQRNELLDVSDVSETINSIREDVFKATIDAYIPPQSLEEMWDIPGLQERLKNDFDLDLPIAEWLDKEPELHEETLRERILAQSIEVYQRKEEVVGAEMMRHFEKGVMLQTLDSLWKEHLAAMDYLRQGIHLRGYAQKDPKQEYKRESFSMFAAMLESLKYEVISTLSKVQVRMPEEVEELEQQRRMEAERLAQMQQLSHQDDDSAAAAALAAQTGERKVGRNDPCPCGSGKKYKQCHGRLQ

Row | Compound | Percent Effect [1] | Percent Effect [2] | Percent Effect [3] | Percent Effect [4] | Percent Effect (Trypanosoma cruzi) | Percent Effect [5] | Percent Effect [6] | Percent Effect (Homo sapiens) | Percent Effect [7] | Percent Effect [8] | Percent Effect [9]
1 | Cc1nc(C)n(CC2CCCN(CCCOc3ccccc3)C2)n1 (configuration not stated) | -3.18% | 1.27% | 8.34% | 3.65% | -0.718% | 1.07% | -1.37% | -1.23% | 3.12% | 12.7% | -5.2%
2 | COc1c(CNCc2cccc(CS(C)(=O)=O)c2)c(C)nn1C | -1.32% | 13.5% | -7.47% | -4.4% | -6.13% | 1.2% | 4.68% | 4.32% | -0.493% | 11.1% | -6.98%
3 | COCCn1nc(C(=O)N2CCCC2c2cccc(F)c2)ccc1=O (configuration not stated) | -0.858% | 5.41% | -0.552% | 11.3% | 2.9% | 10% | 8.1% | -4.91% | -0.529% | -2.44% | -0.976%
4 | Cc1cc(C)n(CC2CCCN2C(=O)CCCc2ccccn2)n1 (configuration not stated) | -6.25% | 2.63% | 5.48% | 0.753% | -3.76% | 2.68% | 10.9% | 16.9% | 1.47% | 4.88% | -3.06%
5 | N#Cc1ccccc1CN1C[C@@H]2CC[C@H](C1)N(Cc1cscn1)C2=O | -1.93% | 5.41% | -3.34% | 8.56% | -2.9% | -1.91% | 9.14% | -7.44% | 3.7% | -14.6% | -3.95%
6 | COc1ccc(CN2CCn3cc(CN4CCCCC4)nc3C2)cc1 | -4.9% | 2.6% | 1.83% | -4.04% | -0.888% | -4.52% | 10.3% | -6.42% | 3.17% | -8.97% | -2.75%
7 | O=C(c1ccco1)N1CCCC1C1CCN(Cc2ccccc2)CC1 (configuration not stated) | -3.11% | 7.89% | 6.52% | -0.267% | -2.24% | 4.73% | 17.9% | 8.16% | 6.38% | 10.4% | -2.37%
8 | CC(C(N)=O)S(=O)(=O)Cc1cc(Cl)c2c(c1)OCO2 (configuration not stated) | -0.171% | 15.8% | 1.18% | -10.6% | -3.83% | 7.91% | 6.51% | 7.44% | 5.42% | 13.6% | -7.99%
9 | CC(C)(C)c1nc(CN2CCCC2Cn2cccn2)no1 (configuration not stated) | -1.54% | 26% | -0.88% | -2.85% | 2.81% | 6.41% | 17.7% | 18.5% | 12.6% | 26.8% | -9.21%
10 | CCc1nc(CN2CCCC(NCc3cnn(C(C)(C)C)c3)C2)no1 (configuration not stated) | -2.85% | 2.53% | -0.494% | 3.84% | -1.6% | -1.52% | 6.63% | 14.9% | -1.48% | -1.27% | -0.901%
11 | CN(Cc1nnc(C2CC2)n1C)C1CCN(Cc2ccc(F)cc2)C1 (configuration not stated) | -0.349% | 18.9% | -8.58% | 2.26% | 0.283% | -8.02% | 13% | 5.85% | -1.48% | 18.5% | -10.5%
12 | Cc1csc2c(N3CCC(NCCCc4ccncc4)CC3)ncnc12 | -0.362% | 2.6% | 5.76% | 17.7% | -1.08% | -1.38% | 6.49% | -3.09% | 7.53% | 11.1% | -2.5%
13 | CCCNC(=O)CCC(=O)Nc1ccc(-n2cncn2)c(F)c1 | -7% | 2.63% | -2.96% | 4.31% | -6.2% | -2.68% | -0.501% | 29.1% | -0.49% | 0% | -1.12%
14 | Cc1cc(C(=O)N2Cc3ccccc3OC3(CCOCC3)C2)nc(N)n1 | -5.65% | 17.6% | 1.22% | -2.77% | 0% | -4.87% | 22.9% | 0.0795% | 2.15% | 14.3% | -24%
15 | CC(=O)N(Cc1noc(C)n1)C1CCN(Cc2ccccc2C#N)C1 (configuration not stated) | -1.89% | 3.8% | 1.41% | 1.68% | 1.74% | 5.38% | 6.17% | -5.16% | 0% | 5.06% | 0.362%
16 | CNC(=O)Nc1cc(-c2ccccc2C)nn1CCO | -4.2% | 7.89% | -1.72% | -9.84% | -3.8% | -5.92% | 17.2% | -9.47% | 1.06% | 0% | -7.09%
17 | CCOc1ccc(N2CCCN=C2NC(=O)c2ccccc2C)cc1 | -3.08% | 7.79% | -2.01% | 4.38% | -0.0983% | -5.52% | 9.98% | -13.7% | 6.45% | 16.1% | 106%
18 | O=C(c1cccc2c1OCCO2)N1CCCC(n2ccnc2)C1 (configuration not stated) | -2.67% | 5.26% | 2.73% | -0.188% | -9.77% | 3.45% | 2.17% | 13.9% | 3.43% | 4.88% | 3.23%
19 | COCCN1CCC2(CC1)CC(COC)N(c1ncccn1)C2 (configuration not stated) | -4.36% | 7.79% | 1.21% | 1.5% | 1.48% | -19.3% | 7.99% | -6.06% | 3.23% | 3.7% | 1.23%
20 | CC(C)Oc1ccccc1CNC(=O)N1CCC(n2cncn2)CC1 | -9.7% | 11.4% | -5.06% | -3.04% | 3.79% | -2.37% | 17.3% | 7.86% | 5.21% | 12.7% | -29.4%
21 | CC(C)c1nc(N2CC(N3CCCCC3C)C2)c2cnn(C)c2n1 (configuration not stated) | -7.05% | -2.74% | -1.43% | -2.38% | -7.14% | -2% | 4.54% | 4.43% | -3.12% | 8.64% | -2.78%
22 | O=C(CN(Cc1ccccc1)CC1CCOCC1)Nc1nccs1 | -4.59% | 0% | 0.406% | 1.15% | -4.17% | 0.399% | 4.2% | -3.27% | 6.25% | 11.1% | -0.498%
